{"source": "paper PMC11995724", "about": "“Antibiotic target discovery by integrated phenotypic and activity-based profiling of electrophilic fragments” (Cell chemical biology, 2025)", "note": "The whole screen tested about 3,200 compounds, of which about 75 (2%) showed an effect of 50% or more. The list comes from a sample in which strong results are over-represented; it also holds similar structures and randomly drawn compounds."}
{"system": "T1, S. aureus MSSA476", "T1 construct": "MSSA476", "design": "species or system S. aureus MSSA476 (TSB) or V. cholerae SAD30 (LB); 384-well bacterial growth screen at 25 uM, OD600 relative to DMSO control", "conditions": "relative growth, OD600, TSB; 25 µM; inhibitor", "units": {"% of control remaining": "%"}}
{"smiles": "C=CC(=O)NCc1ccc(C(=O)N2CCC[C@@H]2C(N)=O)cc1", "note": "[3-L22, (2R)-1-{4-[(prop-2-enamido)methyl]benzoyl}pyrrolidine-2-carboxamide]", "% of control remaining": 98.2151}
{"smiles": "O=C(CCl)NCC1CCCN(C(=O)C(F)(F)F)C1", "note": "(stereo not drawn) [7-N18, 2-chloro-N-{[1-(2,2,2-trifluoroacetyl)piperidin-3-yl]methyl}acetamide]", "% of control remaining": 107.378}
{"smiles": "Cc1cc(C(=O)CCl)c(C)n1CCc1ccccc1", "note": "[10-B18, 2-chloro-1-[2,5-dimethyl-1-(2-phenylethyl)-1H-pyrrol-3-yl]ethan-1-one]", "% of control remaining": 102.188}
{"smiles": "O=C1C=CC(=O)N1c1ccc(F)cc1", "note": "[10-M10, 1-(4-fluorophenyl)-2,5-dihydro-1H-pyrrole-2,5-dione]", "% of control remaining": 118.75}
{"smiles": "O=C1C=CC(=O)N1c1ccc(Oc2ccccc2)cc1", "note": "[10-F17, 1-(4-phenoxyphenyl)-2,5-dihydro-1H-pyrrole-2,5-dione]", "% of control remaining": 36.875}
{"smiles": "Cc1cc(C(=O)CCl)c(C)n1CCc1cccs1", "note": "[10-F16, 2-chloro-1-{2,5-dimethyl-1-[2-(thiophen-2-yl)ethyl]-1H-pyrrol-3-yl}ethan-1-one]", "% of control remaining": 20.3125}
{"smiles": "C=CC(=O)N1CCC(C(=O)NCc2ncnn2CC)CC1", "note": "[3-P03, N-[(1-ethyl-1H-1,2,4-triazol-5-yl)methyl]-1-(prop-2-enoyl)piperidine-4-carboxamide]", "% of control remaining": 135.829}
{"smiles": "Cc1cc(C(=O)CCl)c(C)n1-c1ccccc1", "note": "[10-L20, 2-chloro-1-(2,5-dimethyl-1-phenyl-1H-pyrrol-3-yl)ethan-1-one]", "% of control remaining": 127.188}
{"smiles": "CCN(c1ccc(C(=O)CCl)cc1)S(C)(=O)=O", "note": "[10-F04, N-[4-(2-chloroacetyl)phenyl]-N-ethylmethanesulfonamide]", "% of control remaining": 2.1875}
{"smiles": "CC(O)=C(C#N)C(=O)Nc1ccc(C(F)(F)F)cc1", "note": "[9-A05, 2-cyano-3-hydroxy-N-[4-(trifluoromethyl)phenyl]but-2-enamide]", "% of control remaining": 71.6105}
{"smiles": "CC(C)CC(=O)Nc1ccc(C(=O)CCl)cc1", "note": "[10-N06, N-[4-(2-chloroacetyl)phenyl]-3-methylbutanamide]", "% of control remaining": 1.25}
{"smiles": "Cc1nn(C)c(C)c1NC(=O)C(C)Cl", "note": "(stereo not drawn) [6-C07, 2-chloro-N-(1,3,5-trimethyl-1H-pyrazol-4-yl)propanamide]", "% of control remaining": 84.6829}
{"smiles": "CCOC(=O)c1[nH]c(C)c(C(=O)CCl)c1C", "note": "[10-A10, ethyl 4-(2-chloroacetyl)-3,5-dimethyl-1H-pyrrole-2-carboxylate]", "% of control remaining": 136.563}
